ERAP1 inh: ERAP1 (human) enzyme inhibition; inhibition, % at 10.7 µM; Q9NZ08; recombinant ERAP1, Leu-AMC fluorescence, 60 min; 340,000 compounds, 0.15% hits;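 active means mean replicate inhibition of at least 30%, or all replicates individually reaching that 30% level; inactive means mean below 30% and not every replicate reaching it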
MLL AF4-AF9 inh: inhibitors of human MLL-AF4/AF9 interaction. inhibition, % at 10 µM. 350,000 compounds, 0.47% hits. AlphaScreen, biotin-AF4 peptide binding to FLAG-AF9;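 active means every replicate reaching a set inhibition limit, whatever the replicate mean, cut at about 25% in these data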
ERp5 block: inhibitors of human ERp5; ERp5 insulin aggregation, absorbance 650 nm, 90 min; inhibition, % at 9.99 µM; 350,000 compounds, 0.05% hits;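 active means mean replicate inhibition above about 25%, with every replicate also reaching it, limit read from the data, passing the limit was not always enough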
Target sequence (Q15084 whole entry, looked up): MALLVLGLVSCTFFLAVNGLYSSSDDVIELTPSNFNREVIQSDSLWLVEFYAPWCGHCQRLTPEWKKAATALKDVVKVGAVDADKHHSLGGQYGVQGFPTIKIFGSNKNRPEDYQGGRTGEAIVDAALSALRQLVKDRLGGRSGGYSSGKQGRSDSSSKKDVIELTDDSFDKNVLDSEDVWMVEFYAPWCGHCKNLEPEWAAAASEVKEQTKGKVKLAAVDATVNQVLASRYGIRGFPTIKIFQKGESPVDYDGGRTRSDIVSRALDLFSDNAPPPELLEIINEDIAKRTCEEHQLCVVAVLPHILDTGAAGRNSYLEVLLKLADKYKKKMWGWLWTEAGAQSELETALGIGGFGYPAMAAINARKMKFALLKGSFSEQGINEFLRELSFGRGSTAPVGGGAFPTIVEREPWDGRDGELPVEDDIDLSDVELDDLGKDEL
DENV2 CPE rescue: inhibitors of DENV2 cytopathic effect | DENV2-infected cells, cytopathic effect rescue, plate reader | CPE inhibition, % at 9.99 µM | 350,000 compounds, 1.7% hits | AID 651640; in the data active means CPE inhibition above about 20%, passing the limit was not always enough; tested in BHK-21 cells
Numbers stand for hits. An excerpt weighted towards active compounds, which were near 1.8% of everything screened.

For C[C@@H]1CN([C@H](C)CO)C(=O)c2cc(N(C)C)ccc2O[C@@H](C)CCCCO[C@@H]1CN(C)Cc1ccc(C(F)(F)F)cc1 the results were ERAP1 inh inactive, MLL AF4-AF9 inh 35, ERp5 block inactive and DENV2 CPE rescue inactive.
`COCC#Cc1ccc([C@H]2[C@H]3CN(S(=O)(=O)c4cccc(OC)c4)CCCCN3[C@H]2CO)cc1` gave ERAP1 inh inactive, MLL AF4-AF9 inh inactive, ERp5 block inactive and DENV2 CPE rescue 23.
`Cc1noc(C)c1NC(=O)Nc1ccc2c(c1)C(=O)N([C@H](C)CO)C[C@H](C)[C@H](CN(C)CC1CC1)O2` gave ERAP1 inh inactive, MLL AF4-AF9 inh inactive, ERp5 block inactive and DENV2 CPE rescue inactive.
Screening C/C=C/c1ccc([C@@H]2[C@H]3CN(S(=O)(=O)c4ccccc4)CCCCN3[C@H]2CO)cc1 returned ERAP1 inh inactive, MLL AF4-AF9 inh inactive, ERp5 block inactive and DENV2 CPE rescue inactive.
Screening COc1ccc(C#Cc2ccc([C@@H]3[C@@H](CO)N4CCCCN(S(=O)(=O)c5ccccc5)C[C@@H]34)cc2)cc1 returned ERAP1 inh inactive, MLL AF4-AF9 inh inactive, ERp5 block inactive and DENV2 CPE rescue 32.
`C[C@H](CO)N1C[C@H](C)[C@H](CN(C)Cc2ccc(C(F)(F)F)cc2)OCCCC[C@H](C)Oc2ccc(N(C)C)cc2C1=O` gave ERAP1 inh inactive, MLL AF4-AF9 inh 32, ERp5 block inactive and DENV2 CPE rescue inactive.
`O=C(Cc1ccccc1)N1CC2(C1)[C@@H](c1ccccc1)[C@H](CO)N2S(=O)(=O)Cc1ccccc1` gave ERAP1 inh inactive, MLL AF4-AF9 inh inactive, ERp5 block inactive and DENV2 CPE rescue 43.
For CCCNC(=O)[C@@H]1[C@@H](CO)[C@@H]2Cn3c(ccc(-c4cccc(F)c4)c3=O)[C@H]1N2C(C)=O the results were ERAP1 inh inactive, MLL AF4-AF9 inh inactive, ERp5 block inactive and DENV2 CPE rescue inactive.
CCCNC(=O)N1CC2(CN(C(=O)Nc3cccc(F)c3)C2)c2c(n(C)c3cc(OC)ccc23)[C@@H]1CO was read as ERAP1 inh inactive, MLL AF4-AF9 inh inactive, ERp5 block inactive and DENV2 CPE rescue inactive.
COc1ccc(C#Cc2ccc([C@H]3[C@@H](CO)N4CCCCN(S(=O)(=O)c5ccccc5)C[C@@H]34)cc2)cc1 was read as ERAP1 inh inactive, MLL AF4-AF9 inh inactive, ERp5 block inactive and DENV2 CPE rescue 82.
Screening C[C@H]1CN([C@@H](C)CO)C(=O)Cc2cc(N(C)C)ccc2O[C@@H]1CN(C)Cc1ccc(C(=O)O)cc1 returned ERAP1 inh inactive, MLL AF4-AF9 inh inactive and ERp5 block inactive.
For C[C@@H]1CN([C@@H](C)CO)C(=O)Cc2cc(N(C)C)ccc2O[C@H]1CN(C)Cc1ccc(C(F)(F)F)cc1 the results were ERAP1 inh inactive, MLL AF4-AF9 inh 43, ERp5 block inactive and DENV2 CPE rescue inactive.
`C[C@@H]1CN([C@@H](C)CO)C(=O)c2cc(N(C)C)ccc2O[C@@H](C)CCCCO[C@@H]1CN(C)Cc1ccc(C(F)(F)F)cc1` gave ERAP1 inh inactive, MLL AF4-AF9 inh 39, ERp5 block inactive and DENV2 CPE rescue inactive.
C[C@H](CO)N1C[C@H](C)[C@@H](CN(C)Cc2ccc(C(F)(F)F)cc2)OCCCC[C@H](C)Oc2ccc(N(C)C)cc2C1=O was read as ERAP1 inh inactive, MLL AF4-AF9 inh inactive, ERp5 block inactive and DENV2 CPE rescue inactive.
COc1cccc(C#Cc2ccc3c(c2)O[C@@H](CN(C)C(=O)c2ccccn2)[C@H](C)CN([C@H](C)CO)S3(=O)=O)c1 was read as DENV2 CPE rescue inactive.
COc1ccc(-c2cnc3c(c2)C(=O)N([C@@H](C)CO)C[C@H](C)[C@@H](CN(C)C(=O)Cc2ccncc2)O3)cc1 was read as ERAP1 inh inactive, MLL AF4-AF9 inh inactive, ERp5 block inactive and DENV2 CPE rescue inactive.
`C[C@@H]1CN([C@@H](C)CO)C(=O)c2cc(N(C)C)ccc2O[C@@H](C)CCCCO[C@H]1CN(C)Cc1ccc(C(F)(F)F)cc1` gave ERAP1 inh inactive, MLL AF4-AF9 inh 38, ERp5 block inactive and DENV2 CPE rescue inactive.
COc1ccc(C#Cc2ccc([C@H]3[C@H](CO)N4CCCCN(S(=O)(=O)c5ccccc5)C[C@@H]34)cc2)cc1 was read as ERAP1 inh inactive, MLL AF4-AF9 inh inactive, ERp5 block inactive and DENV2 CPE rescue inactive.
`C/C=C/c1ccc([C@H]2[C@H](CO)N(C(=O)c3cnccn3)C23CN(C(=O)C2CC2)C3)cc1` gave ERAP1 inh inactive, MLL AF4-AF9 inh inactive, ERp5 block inactive and DENV2 CPE rescue 33.
`C[C@@H]1CN([C@H](C)CO)C(=O)c2cc(NC(=O)NC3CCCCC3)ccc2O[C@@H](C)CCCCO[C@@H]1CN(C)C(=O)c1ccccc1` gave ERAP1 inh inactive, MLL AF4-AF9 inh inactive, ERp5 block inactive and DENV2 CPE rescue inactive.
C[C@@H]1CN([C@@H](C)CO)C(=O)c2cc(NC(=O)Nc3ccccc3)ccc2O[C@@H]1CN(C)Cc1ccc(C(F)(F)F)cc1 was read as ERAP1 inh inactive, MLL AF4-AF9 inh inactive, ERp5 block inactive and DENV2 CPE rescue inactive.
`C[C@@H]1CCCCO[C@H](CN(C)Cc2ccc(C(F)(F)F)cc2)[C@@H](C)CN([C@H](C)CO)C(=O)c2cc(N(C)C)ccc2O1` gave ERAP1 inh inactive, MLL AF4-AF9 inh inactive, ERp5 block inactive and DENV2 CPE rescue inactive.
C[C@H](CO)N1C[C@H](C)[C@H](CN(C)Cc2ccc(C(F)(F)F)cc2)Oc2ccc(N(C)C)cc2C1=O was read as ERAP1 inh inactive, MLL AF4-AF9 inh inactive, ERp5 block inactive and DENV2 CPE rescue 40.
C[C@@H]1CN([C@H](C)CO)C(=O)c2cc(N(C)C)ccc2O[C@@H](C)CCCCO[C@H]1CN(C)Cc1ccc(C(F)(F)F)cc1 was read as ERAP1 inh inactive, MLL AF4-AF9 inh 33, ERp5 block inactive and DENV2 CPE rescue inactive.
`COCC#Cc1ccc([C@@H]2[C@@H](CO)N3CCCCN(S(=O)(=O)c4cccc(OC)c4)C[C@H]23)cc1` gave ERp5 block inactive.
For CCC(=O)N1CC2(C1)[C@H](c1ccccc1)[C@H](CO)N2S(=O)(=O)Cc1ccccc1 the results were ERAP1 inh inactive, MLL AF4-AF9 inh inactive, ERp5 block inactive and DENV2 CPE rescue inactive.
`C[C@H]1CN([C@@H](C)CO)C(=O)c2cc(N(C)C)ccc2O[C@@H]1CN(C)Cc1ccc(C(F)(F)F)cc1` gave ERAP1 inh inactive, MLL AF4-AF9 inh inactive, ERp5 block inactive and DENV2 CPE rescue inactive.
`C/C=C/c1ccc([C@H]2[C@@H](CO)N3CCCCN(S(=O)(=O)c4ccccc4)C[C@@H]23)cc1` gave ERAP1 inh inactive, MLL AF4-AF9 inh inactive, ERp5 block inactive and DENV2 CPE rescue 115.
`O=C(Cc1ccccc1)N1CC2(C1)[C@@H](c1ccccc1)[C@@H](CO)N2S(=O)(=O)Cc1ccccc1` gave MLL AF4-AF9 inh inactive, ERp5 block inactive and DENV2 CPE rescue 35.
`C/C=C/c1ccc([C@@H]2[C@@H](CO)N(C(C)=O)C23CN(C(=O)c2ccccc2)C3)cc1` gave ERAP1 inh inactive, MLL AF4-AF9 inh inactive, ERp5 block inactive and DENV2 CPE rescue inactive.

Screening results (PubChem BioAssay)
